Source: PubChem BioAssay
The list is not random: actives were taken first. Their share in the collection is about 3.9%.
esBAF inh: SWI/SNF esBAF complex inhibition; mouse ES cells, Bmi1-luciferase knock-in reporter, 24 h; 100% = twice the neutral-well signal; reporter increase, % at 12.5 µM; 2% of 350,000 active; AID 602393; in the data active = activation above about 40%; inconclusive = no clear call, values can overlap the other calls;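 also: 0% = median of the plate's neutral control wells and 100% = double that signal; a rise in the Bmi1 reporter signal indicates esBAF inhibition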
Wnt act: activators of Wnt/beta-catenin signaling; Wnt/beta-catenin reporter cell assay, activator, plate reader; activation, % at 9.35 µM; 1.2% of 300,000 active; AID 743398; in the data active = activation above about 30%, passing the limit was not always enough; inconclusive = no clear call, values can overlap the other calls;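 also: 0% = neutral control wells and 100% = positive control wells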
HSF1 activator: increases HSF-1 driven luciferase reporter signal | NIH3T3-HGL HSF-1 luciferase reporter, MG132, 8 h; 100% = twice DMSO control signal | activation, % at 9 µM | 1.7% of 300,000 active;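 active = mean replicate activation of at least 50% with a set share of replicates each reaching 50%; inconclusive = only one of those two conditions met; inactive = mean below 50% and too few replicates reaching it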;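 also: 0% = median of the neutral control wells and 100% = twice that signal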
HSF1 inh: HSF1 inhibition | AID 2098 | activity change, negative = inhibition, % at 7.5 µM (by protocol) | NIH3T3-HGL HSE-luciferase, MG132-induced, luminescence 8 h; stronger effect = lower value | 0.77% of 300,000 active;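 active = more than half of replicate wells show activity change below -50%, luminescence cut by over half; inconclusive = some wells, but at most half, below -50%; inactive = no replicate well below -50%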;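 also: luciferase reports HSF-1 transcriptional activity via heat shock element; 0% = median of DMSO wells and -100% = zero luminescence signal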
MITF TRPM1 HTS: activators of MITF-driven TRPM1 promoter activity in SK-MEL-5 cells. SK-MEL-5 TRPM1-promoter luciferase, 24 h; % of positive control, neutral wells = 0. activation, % at 12.5 µM. 0.75% of 300,000 active. AID 588334;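 active = mean activation of at least 80% with every replicate also reaching 80%; inconclusive = mean reaches 80% but some replicate falls short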;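 also: 0% = neutral control wells and 100% = parthenolide positive control wells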
The depositor's hits bear a star.

`COc1cccc(-n2nnc3c(=O)n(Cc4ccc(Cl)cc4)cnc32)c1` gave esBAF inh 1, HSF1 activator 3, HSF1 inh 5 and MITF TRPM1 HTS 16.
Screening O=C(CCN1CCCCC1)N[C@@H]1CC[C@H](CCNS(=O)(=O)c2ccccc2)O[C@@H]1CO returned esBAF inh 1.
C[C@@H]1CCCCO[C@@H](CN(C)C(=O)Nc2ccc3c(c2)OCO3)[C@@H](C)CN([C@H](C)CO)C(=O)c2cc(NS(=O)(=O)c3cn(C)cn3)ccc2O1 was read as esBAF inh -4.
CC(C)NC(=O)N(C)C[C@@H]1OCCCC[C@H](C)Oc2ccc(NC(=O)Nc3ccc(F)cc3)cc2C(=O)N([C@H](C)CO)C[C@@H]1C was read as esBAF inh 3.
For Cn1cc(Cl)c(C(=O)N/N=C/c2ccc3c4c(cccc24)CC3)n1 the results were esBAF inh 63*, HSF1 activator -3, HSF1 inh 6 and MITF TRPM1 HTS 77.
For Cc1ccc(S(=O)(=O)N(C)C[C@@H]2Oc3cc(C#Cc4ccccc4)ccc3S(=O)(=O)N([C@@H](C)CO)C[C@H]2C)cc1 the results were esBAF inh -5.
`CC=Cc1ccc2n(c1=O)C[C@@H]1[C@@H](CO)[C@H](C(=O)NCc3ccc(F)cc3)N(Cc3cncnc3)[C@H]21` (mixture of isomers) gave esBAF inh 0.
Screening COc1ccc2cc(CN(Cc3ccco3)C(=S)NCC3CCCO3)c(=O)[nH]c2c1 (configuration not stated) returned Wnt act -9, HSF1 activator 55*, HSF1 inh 25 and MITF TRPM1 HTS -1.
`COc1ccc(C(C#N)=C2C=CC(=NO)C=C2)cc1` gave Wnt act 4, HSF1 activator 168*, HSF1 inh 118 and MITF TRPM1 HTS 4.
Cc1ccc(C)c(S(=O)(=O)N2CCN(CC(=O)Nc3cc(C)on3)CC2)c1 was read as esBAF inh 0, HSF1 activator 71*, HSF1 inh 40 and MITF TRPM1 HTS -3.
`COc1ccccc1-n1cc(-c2ccccc2)[nH]c1=S` gave esBAF inh -2, Wnt act 1, HSF1 activator 11, HSF1 inh 9 and MITF TRPM1 HTS -13.
`C[C@@H]1CN([C@H](C)CO)C(=O)c2cc(NC(=O)Nc3ccc(C(F)(F)F)cc3)ccc2O[C@@H](C)CCCCO[C@H]1CN(C)S(C)(=O)=O` gave esBAF inh -3.
`COC(=O)c1ccc2nc(-c3cccc(Cl)c3)c(Cc3ccsc3)n2c1` gave esBAF inh 55* and Wnt act 15.
`Clc1ccc(-n2nnnc2Sc2ncnc3sccc23)cc1` gave esBAF inh -16, HSF1 activator 129* and HSF1 inh 90.
For COc1ccccc1CCNC(=O)C(=O)c1cn(CC(=O)N2CCCC2)c2ccccc12 the results were Wnt act 4, HSF1 activator 11, HSF1 inh 16 and MITF TRPM1 HTS 13.
`CCN(C)c1ccc(/C=N\n2nnnc2N)cc1` gave HSF1 activator 8, HSF1 inh -1 and MITF TRPM1 HTS 28.
For Nn1c(SCc2ccccc2)nnc1-c1ccco1 the results were esBAF inh -45, Wnt act 11, HSF1 activator -74, HSF1 inh -68* and MITF TRPM1 HTS 8.
O=C1CC(/C=C/c2ccncc2)=Nc2ccccc2N1 was read as esBAF inh 88*, Wnt act 0, HSF1 activator 30, HSF1 inh 0 and MITF TRPM1 HTS -4.
`c1cncc(-c2nc(-c3ccc4c(c3)OCO4)cs2)c1` gave esBAF inh 52*, Wnt act 32*, HSF1 activator 36, HSF1 inh 17 and MITF TRPM1 HTS 85*.
For CN1C(=O)c2cc(NC(=O)c3ccc(C(F)(F)F)cc3)ccc2OC[C@@H]2O[C@H](CC(=O)O)CC[C@H]21 the results were esBAF inh -3.
O=c1[nH]c(CSc2nc(-c3ccc(F)cc3)cs2)nc2ccccc12 was read as HSF1 activator -1, HSF1 inh 17 and MITF TRPM1 HTS 1.
CC1=NN(c2ccccc2)C(=O)C1N=Nc1cccc(O)c1 (configuration not stated) was read as esBAF inh 52*, Wnt act 1, HSF1 activator inconclusive and HSF1 inh 29.
For CSc1ncccc1C(=O)OCc1ccccc1 the results were esBAF inh inconclusive, HSF1 activator 58*, HSF1 inh 28 and MITF TRPM1 HTS 78.
Screening CCCN1C[C@H](C)[C@H](OC)CN(C)C(=O)c2cc(NS(C)(=O)=O)ccc2OC[C@@H]1C returned esBAF inh -3.
`C(=N\Nc1ccccn1)/c1c[nH]c2ccccc12` gave Wnt act -2, HSF1 activator 251* and HSF1 inh 177.
Screening CC1=Nc2ccccc2/C1=C\c1nc(-c2ccc(C(F)(F)F)cc2)oc1O returned esBAF inh 4, Wnt act 0, HSF1 activator 18, HSF1 inh 6 and MITF TRPM1 HTS 4.
O=c1nc(N/N=C/c2c[nH]c3ccccc23)cn[nH]1 was read as Wnt act 41*, HSF1 activator 21, HSF1 inh 10 and MITF TRPM1 HTS 57.
Cc1nc2c(-c3ccc(Cl)cc3)cnn2c2c1CCC2 was read as Wnt act inconclusive, HSF1 activator 19, HSF1 inh 12 and MITF TRPM1 HTS 19.
For CC(C)c1cc(C(=O)Nc2cccc(Cl)c2)no1 the results were esBAF inh 31 and MITF TRPM1 HTS 90*.
`C[C@@H]1CCCCO[C@H](CN(C)C(=O)CCC(F)(F)F)[C@H](C)CN([C@H](C)CO)C(=O)c2cc(NS(=O)(=O)c3ccc(Cl)cc3)ccc2O1` gave esBAF inh 13.
For Fc1ccc2nc3[nH]c4ccccc4c3nc2c1 the results were esBAF inh 35, Wnt act 100*, HSF1 activator 20 and HSF1 inh 27.
For COc1ccc(Nc2nc3ccccc3n2C)cc1 the results were esBAF inh -7, Wnt act 41*, HSF1 activator 39, HSF1 inh 16 and MITF TRPM1 HTS 65.
Screening NC(=O)c1ccccc1NC(=O)Nc1cccc(Cl)c1Cl returned Wnt act -4, HSF1 activator 77*, HSF1 inh 46 and MITF TRPM1 HTS 13.
For CCOC(=O)N1CCN(C(=O)c2ccc3c(c2)sc2nc(-c4ccccc4)cn23)CC1 the results were esBAF inh 79*, HSF1 activator -31, HSF1 inh -18 and MITF TRPM1 HTS 44.
Cc1ccc(S(=O)(=O)Nc2ccc3c(c2)C(=O)N([C@H](C)CO)C[C@@H](C)[C@H](CN(C)Cc2ccncc2)O3)cc1 was read as esBAF inh -2.
